Inconclusive results are not listed. The source made the active and inactive calls. The calls were made as follows, unless noted: active = hit-call score of the fitted dose curve at least 0.9, where 1 is the maximum; inconclusive = response in the unintended direction; inactive = score below 0.9.
What was measured:
[1] = TOX21_p53_BLA_p2_viability: Viability Assessment in the Tox21 HCT-116 p53 Agonism Beta-lactamase Assay, Phase 2 (AID 2283591);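 also: compound exposure lasted 16 h at 37 °C; actives lower the ATP signal meaning cytotoxicity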
Summary of the method: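 HCT-116 p53-bla cells (4000/well) rested 5 h at 37C, then received compounds in DMSO (217-fold dilution) for 16 h at 37C, 5% CO2. After the CCF4 read, CellTiter-Glo was added; ATP luminescence was read after 30 min at room temperature.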

[2] = molecular target: Cellular tumor antigen p53 (Homo sapiens) (UniProt P04637); test: TOX21_p53_BLA_p2_ratio: Tox21 HCT-116 p53 Agonism Beta-lactamase Assay, Ratio, Phase 2 (AID 2283592)
Chain of Cellular tumor antigen p53 (Homo sapiens) (P04637 whole entry, looked up): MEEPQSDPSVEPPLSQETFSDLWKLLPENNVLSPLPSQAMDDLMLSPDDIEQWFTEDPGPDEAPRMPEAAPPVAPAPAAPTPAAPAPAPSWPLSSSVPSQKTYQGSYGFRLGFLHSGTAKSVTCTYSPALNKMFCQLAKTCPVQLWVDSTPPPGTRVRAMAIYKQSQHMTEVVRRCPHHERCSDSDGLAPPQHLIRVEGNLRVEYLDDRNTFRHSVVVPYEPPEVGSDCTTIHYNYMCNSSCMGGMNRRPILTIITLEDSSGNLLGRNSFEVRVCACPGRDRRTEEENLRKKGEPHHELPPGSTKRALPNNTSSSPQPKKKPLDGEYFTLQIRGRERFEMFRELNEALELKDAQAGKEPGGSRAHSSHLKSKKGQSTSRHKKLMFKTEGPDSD
Summary of the method: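 Human colon HCT116 cells with an inducible p53 beta-lactamase reporter are exposed to test chemicals for 16 h at 37C. Reporter induction is read as the 460/530 nm emission ratio after CCF4-AM loading, normalized to DMSO.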

[3] = TOX21_p53_BLA_p5_viability: Viability Assessment in the Tox21 HCT-116 p53 Agonism Beta-lactamase Assay, Phase 5 (AID 2283600)
Summary of the method: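 Seeded cells (4000/well) settle 5 h before compound addition. Plates then incubate 16 h at 37C, receive FRET substrate for 2 h, and finally CellTiter-Glo, with luminescence measured after a 30 min room-temperature incubation.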

[4] = molecular target: Cellular tumor antigen p53 (Homo sapiens) (UniProt P04637); test: TOX21_p53_BLA_p4_ratio: Tox21 HCT-116 p53 Agonism Beta-lactamase Assay, Ratio, Phase 4 (AID 2283601)
Summary of the method: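 HCT116 cells carrying an inducible beta-lactamase reporter were plated at 4000 cells/well, rested 5 h, then exposed to compounds in DMSO (217-fold dilution) for 16 h at 37C. CCF4-AM substrate was loaded 2 h at room temperature; 460/530 nm emission ratio scored gain-of-signal versus DMSO.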

[5] = TOX21_p53_BLA_p3_viability: Viability Assessment in the Tox21 HCT-116 p53 Agonism Beta-lactamase Assay, Phase 3 (AID 2283593);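 also: cells exposed to compound for 16 h before reading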
Summary of the method: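 HCT-116 cells (4000/well) rested 5 h at 37C, then got DMSO compounds by pin tool (217-fold dilution) for 16 h at 37C, 5% CO2. After the bla read, CellTiter-Glo was added and luminescence read at 30 min, room temperature.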

[6] = molecular target: Cellular tumor antigen p53 (Homo sapiens) (UniProt P04637); test: TOX21_p53_BLA_p3_ratio: Tox21 HCT-116 p53 Agonism Beta-lactamase Assay, Ratio, Phase 3 (AID 2283596)
Summary of the method: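 HCT116 p53-bla cells (4000/well) given compound in DMSO (217-fold dilution) after 5 h, incubated 16 h at 37C. CCF4-AM substrate 2 h at room temperature; 460/530 nm emission ratio, gain fitted against DMSO.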

[7] = TOX21_p53_BLA_p4_viability: Viability Assessment in the Tox21 HCT-116 p53 Agonism Beta-lactamase Assay, Phase 4 (AID 2283597);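 also: hits lower the luminescence signal meaning cytotoxicity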
Summary of the method: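 Luminescent ATP readout (CellTiter-Glo, 30 min, room temperature) in the same wells as the p53 bla ratio. HCT116 cells were treated for 16 h at 37C with DMSO-dissolved compounds.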

[8] = molecular target: Cellular tumor antigen p53 (Homo sapiens) (UniProt P04637); test: TOX21_p53_BLA_p5_ratio: Tox21 HCT-116 p53 Agonism Beta-lactamase Assay, Ratio, Phase 5 (AID 2283599)
Summary of the method: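 HCT-116 cells carrying a p53-inducible beta-lactamase reporter were seeded at 4000 cells/well and dosed after 5 h with compound in DMSO (217-fold dilution). After 16 h at 37C, CCF4-AM substrate was added for 2 h, and the 460/530 nm emission ratio was scored as gain-of-signal versus DMSO.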

[9] = CEETOX_H295R_MTT_cell_viability: Viability Assessment in the CeeTox HT-H295R MTT Assay (AID 2283718; active = hit-call score of the fitted dose curve at least 0.9, where 1 is the maximum; inactive = score below 0.9)
Summary of the method: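 H295R cells prestimulated 48 h with 10 uM forskolin, then exposed 48 h to test chemical (0.1% DMSO final). Viability by MTT (0.5 mg/ml, 4 h, 37 C), absorbance 570/650 nm; percent change versus DMSO, bidirectional fit.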

[10] = CEETOX_H295R_11DCORT_noMTC: CeeTox H295R High-throughput Steroidogenesis Assay for 11-Deoxycortisol (11DCORT), maximum tolerated concentration (MTC) filtered results only (AID 2283911; active = hit-call score of the fitted dose curve at least 0.9, where 1 is the maximum; inactive = score below 0.9); details: actives raise or lower the signal
Summary of the method: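 Forskolin-primed (10 uM, 48 h) H295R adrenal cells are dosed for 48 h at 0.1% DMSO; medium 11-deoxycortisol is quantified by LC-MS/MS against a 7-point standard curve, with activity fitted in both directions versus DMSO.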

[11] = CEETOX_H295R_OHPREG_noMTC: CeeTox H295R High-throughput Steroidogenesis Assay for OH-Pregnenolone (OHPREG), maximum tolerated concentration (MTC) filtered results only (AID 2283912; active = hit-call score of the fitted dose curve at least 0.9, where 1 is the maximum; inactive = score below 0.9); details: actives raise or lower the signal
Summary of the method: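 H295R human adrenal cells, forskolin-prestimulated (10 uM, 48 h), then exposed to test chemical in 0.1% DMSO for 48 h. 17alpha-hydroxypregnenolone in medium measured by HPLC-MS/MS after MTBE extraction; bidirectional fit versus DMSO, concentrations not MTC-filtered.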

[12] = CEETOX_H295R_OHPROG_noMTC: CeeTox H295R High-throughput Steroidogenesis Assay for OH-Progesterone (OHPROG), maximum tolerated concentration (MTC) filtered results only (AID 2283914; active = hit-call score of the fitted dose curve at least 0.9, where 1 is the maximum; inactive = score below 0.9); details: actives raise or lower the signal
Summary of the method: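 H295R human adrenal cells prestimulated 48 h with 10 uM forskolin, then exposed 48 h to test chemical (0.1% DMSO final). Medium 17alpha-hydroxyprogesterone extracted with MTBE, quantified by HPLC-MS/MS; bidirectional fit versus DMSO, concentrations not MTC-filtered.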

[13] = CEETOX_H295R_CORTISOL_noMTC: CeeTox H295R High-throughput Steroidogenesis Assay for Cortisol, maximum tolerated concentration (MTC) filtered results only (AID 2283916; active = hit-call score of the fitted dose curve at least 0.9, where 1 is the maximum; inactive = score below 0.9); details: actives raise or lower the signal
Summary of the method: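 H295R adrenal cells were pre-stimulated 48 h with 10 uM forskolin, then exposed 48 h to test chemical in 0.1% DMSO. Medium cortisol was measured by MTBE extraction and HPLC-MS/MS; bidirectional fit versus DMSO, concentrations not MTC-filtered.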

[14] = CEETOX_H295R_CORTIC_noMTC: CeeTox H295R High-throughput Steroidogenesis Assay for Corticosterone (CORTIC), maximum tolerated concentration (MTC) filtered results only (AID 2283917; active = hit-call score of the fitted dose curve at least 0.9, where 1 is the maximum; inactive = score below 0.9); details: actives raise or lower the signal
Summary of the method: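 H295R, 10 uM forskolin prestim 48 h → test chem (0.1% DMSO final) 48 h → media MTBE extraction → HPLC-MS/MS corticosterone. Bidirectional fit vs DMSO baseline; no MTT-based MTC filtering.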

[15] = CEETOX_H295R_DOC_noMTC: CeeTox H295R High-throughput Steroidogenesis Assay for DOC, maximum tolerated concentration (MTC) filtered results only (AID 2283918; active = hit-call score of the fitted dose curve at least 0.9, where 1 is the maximum; inactive = score below 0.9); details: actives raise or lower the signal
Summary of the method: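 H295R cells prestimulated 48 h with 10 uM forskolin, then exposed 48 h to test chemical (0.1% DMSO final). Medium 11-deoxycorticosterone extracted with MTBE, quantified by HPLC-MS/MS; bidirectional fit versus DMSO, concentrations not MTC-filtered.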

[16] = CEETOX_H295R_PROG_noMTC: CeeTox H295R High-throughput Steroidogenesis Assay for Progesterone (PROG), maximum tolerated concentration (MTC) filtered results only (AID 2283920; active = hit-call score of the fitted dose curve at least 0.9, where 1 is the maximum; inactive = score below 0.9); details: actives raise or lower the signal
Summary of the method: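 H295R human adrenal cells were prestimulated 48 h with 10 uM forskolin, then exposed 48 h to test chemical (0.1% DMSO final). Progesterone in medium was quantified by HPLC-MS/MS; bidirectional fitting versus DMSO, concentrations not MTC-filtered.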

[17] = CCTE_Harrill_HTTr_Viability_MCF7: CCTE's 6-hour Cell Viability Assessment for the High-Throughput Transcriptomics (HTTr) Platform, in MCF-7 cells cultured in DMEM + 10% fetal bovine serum, Harrill Lab (AID 2284010; active = hit-call score of the fitted dose curve at least 0.9, where 1 is the maximum; inactive = score below 0.9)
Summary of the method: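 MCF-7 cells in DMEM + 10% FBS, 384-well, exposed 6 h to an eight-point dilution series. Membrane integrity scored by high-content imaging of propidium iodide exclusion; bidirectional fit versus DMSO.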

[18] = CCTE_Harrill_HTTr_Apoptosis_MCF7: CCTE's 6-hour Apoptosis Assessment for the High-Throughput Transcriptomics (HTTr) Platform, in MCF-7 cells cultured in DMEM + 10% fetal bovine serum, Harrill Lab (AID 2284011; active = hit-call score of the fitted dose curve at least 0.9, where 1 is the maximum; inactive = score below 0.9)
Summary of the method: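 Apoptosis in MCF-7 cells grown in DMEM with 10% fetal bovine serum was scored after a six hour exposure by high content imaging of caspase-3/7 activation (CellEvent Caspase 3/7 Green), with DMSO serving as negative control and baseline.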

Measured: AC50

CCC(C)(C)OC(=O)N[C@@H](Cc1c[nH]c2ccccc12)C(=O)N[C@@H](CCSC)C(=O)N[C@@H](CC(=O)O)C(=O)N[C@@H](Cc1ccccc1)C(N)=O
inactive: [1] | [2] | [3] | [4]

O=C(O)CONC(=O)c1ccccc1
inactive: [1] | [5] | [6] | [7] | [8] | [3] | [4]

CCCC(=O)OC[C@@H](OC(=O)CCC)[C@@H](OC(=O)CCC)[C@H](Cn1c2nc(=O)[nH]c(=O)c-2nc2cc(C)c(C)cc21)OC(=O)CCC
inactive: [1] | [5] | [6] | [7]

CC(=O)OC[C@H]1O[C@@H](O[C@H]2[C@H](O)[C@@H](OC(=O)c3ccccc3C(=O)O)[C@H](O)O[C@@H]2COC(C)=O)[C@H](O)[C@@H](OC(=O)c2ccccc2C(=O)O)[C@@H]1O
inactive: [1] | [5] | [6] | [7]

CCOC(=O)[C@H](CCc1ccccc1)N[C@@H](C)C(=O)N1Cc2ccccc2C[C@H]1C(=O)O
inactive: [1] | [5] | [6] | [7] | [8] | [3]

CCC(C)C(C(=O)OCC[N+](C)(CC)CC)c1ccccc1 (stereo not given)
inactive: [1] | [5] | [6] | [7]

CCNC(=O)/C=C/c1cccc(Br)c1
inactive: [1] | [5] | [6] | [7] | [8] | [3]

NC/C=C/C(=O)O
inactive: [1] | [2] | [3] | [4]

CC(C)(C)CC(C)(C)c1cc(Cc2cc(C(C)(C)CC(C)(C)C)cc(-n3nc4ccccc4n3)c2O)c(O)c(-n2nc3ccccc3n2)c1
inactive: [1] | [5] | [6] | [7] | [8] | [3]

COc1cc2nc(N3CCN(C(=O)C4COc5ccccc5O4)CC3)nc(N)c2cc1OC (stereo not given)
inactive: [1] | [5] | [6] | [7]

COc1cc([C@H]2Oc3cc([C@H]4Oc5cc(O)cc(O)c5C(=O)[C@@H]4O)ccc3O[C@@H]2CO)ccc1O
active: [2] 86.2 µM | [4] 87.1 µM
inactive: [1]

C[C@H](CCC(=O)O)[C@H]1CC[C@H]2[C@@H]3[C@H](O)C[C@@H]4C[C@H](O)CC[C@]4(C)[C@H]3C[C@H](O)[C@]12C
inactive: [1] | [5] | [6] | [7] | [8] | [3] | [4]

CC(C)(C(=O)c1cccnc1)c1cccnc1
active: [10] 35.3 µM | [11] 36.9 µM | [12] 29.1 µM | [13] 1.56 µM | [14] 0.13 µM
not listed: [2] | [3]
inactive: all other assays above

Source: PubChem BioAssay (EPA / NIEHS)
